Assay [1] in a line: optical density shifts of acrAB sulA E. coli – strain DRC41, OD650, 48 h, E. coli filamentation inducer project, primary screen (AID 1152).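 Also: E. coli MC1000 strain DRC41 lacking acrAB efflux pump and sulA.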 The following applies: higher = more signal, called active from +8 up or from −8 down.
The nature of assay [2]: probe aLefty1 binding on compound microarray – biochemical, small-molecule microarray, 635/667 nm fluorescence, primary screen (AID 1153).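 Also: score merges spot fluorescence with signal-to-noise ratio from the scanned slide images.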 As to conditions: higher = more signal.
Assay [3] in a line: plasmodial surface anion channel blockers, osmotic lysis – cell-based, P. falciparum Indochina, OD700, 1 h, primary screen (AID 1154). The following applies: P. falciparum Indochina infected RBC osmotic lysis, higher = more signal, called active from +8 up or from −8 down.
Assay [4] can be described thus: plasmodial surface anion channel blockers, osmotic lysis – cell-based, P. falciparum Indochina, OD700, 2 h, primary screen (AID 1155).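 Also: lysis reports solute entry through the parasite surface anion channel PSAC.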 The following applies: P. falciparum Indochina infected erythrocytes, higher = more signal, called active from +8 up or from −8 down.
Assay [5] is described as follows: changes in parasitized red cell lysis, either direction – P. falciparum Indochina, OD700, 3 h, PSAC antagonist project, primary screen (AID 1156). The following applies: P. falciparum-infected erythrocytes, osmotic lysis, higher = more signal, called active from +8 up or from −8 down.
Assay [6] can be described thus: plasmodial surface anion channel blockers, osmotic lysis – cell-based, P. falciparum Indochina, OD700, 18 h, primary screen (AID 1157). As to conditions: P. falciparum Indochina infected erythrocytes, osmotic lysis OD700, 18 h; higher = more signal, called active from +8 up or from −8 down.
Assay [7] can be described thus: S6 kinase pathway phospho-S6 level changes – cell-based, A549, cytoblot, luminescence, serum-stimulated, primary screen (AID 1158).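 Also: serum-stimulated A549 lung adenocarcinoma cells; signal is phosphorylated S6 detected by cytoblot immunostaining with HRP secondary.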 As to conditions: 5 h, higher = more signal.
In assay [8] the target is NADPH oxidase 2 (Homo sapiens) (UniProt P04839). Briefly: compounds shifting NOX2 Amplex Red fluorescence – cell-based, HEK293-NOX2, PMA-stimulated, NOX inhibitor project, primary screen (AID 1159). Also: test concentration not given here. The following applies: 45 min, higher = more signal, called active from +8 up or from −8 down.
Chain of NADPH oxidase 2 (Homo sapiens) (P04839 whole entry, looked up): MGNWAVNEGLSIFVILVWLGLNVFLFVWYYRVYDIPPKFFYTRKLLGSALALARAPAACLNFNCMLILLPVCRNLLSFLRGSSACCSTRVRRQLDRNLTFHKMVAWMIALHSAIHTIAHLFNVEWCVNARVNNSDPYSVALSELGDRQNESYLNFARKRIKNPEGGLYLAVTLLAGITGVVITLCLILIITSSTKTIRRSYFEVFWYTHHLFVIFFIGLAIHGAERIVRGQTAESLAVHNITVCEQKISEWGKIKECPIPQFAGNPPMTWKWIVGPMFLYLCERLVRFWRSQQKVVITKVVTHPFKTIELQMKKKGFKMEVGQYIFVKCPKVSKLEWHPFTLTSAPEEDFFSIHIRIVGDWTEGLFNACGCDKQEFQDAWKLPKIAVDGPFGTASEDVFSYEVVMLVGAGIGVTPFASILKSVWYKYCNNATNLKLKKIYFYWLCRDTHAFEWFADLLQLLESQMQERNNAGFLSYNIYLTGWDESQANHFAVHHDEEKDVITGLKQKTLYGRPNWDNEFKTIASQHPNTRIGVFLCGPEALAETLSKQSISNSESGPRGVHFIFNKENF
The target in assay [9] is NADPH oxidase 4 (Homo sapiens) (UniProt Q9NPH5). The assay can be described thus: compounds shifting NOX4 Amplex Red fluorescence – cell-based, HEK293-NOX4, tetracycline-induced, NOX inhibitor project, primary screen (AID 1160). As to conditions: HEK293-NOX4, Amplex Red H2O2 fluorescence, 45 min; higher = more signal, called active from +8 up or from −8 down.
Chain of NADPH oxidase 4 (Homo sapiens) (Q9NPH5 whole entry, looked up): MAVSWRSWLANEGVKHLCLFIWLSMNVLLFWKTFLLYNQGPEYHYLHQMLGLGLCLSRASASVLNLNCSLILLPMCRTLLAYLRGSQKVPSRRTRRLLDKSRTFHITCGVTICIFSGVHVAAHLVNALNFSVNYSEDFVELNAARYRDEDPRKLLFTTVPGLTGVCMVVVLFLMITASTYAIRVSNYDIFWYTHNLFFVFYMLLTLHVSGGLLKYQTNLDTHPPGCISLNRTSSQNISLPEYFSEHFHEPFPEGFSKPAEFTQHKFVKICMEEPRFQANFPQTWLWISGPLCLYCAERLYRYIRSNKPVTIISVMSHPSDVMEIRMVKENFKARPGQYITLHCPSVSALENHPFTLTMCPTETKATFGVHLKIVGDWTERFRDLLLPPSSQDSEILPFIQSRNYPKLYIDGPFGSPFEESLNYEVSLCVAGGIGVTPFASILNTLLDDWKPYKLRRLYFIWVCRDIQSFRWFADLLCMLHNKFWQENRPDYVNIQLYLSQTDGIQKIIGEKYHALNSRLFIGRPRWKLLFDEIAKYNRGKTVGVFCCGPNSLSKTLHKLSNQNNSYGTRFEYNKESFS
Assay [10] deals with NADPH oxidase 5 (Homo sapiens) (UniProt Q96PH1). The assay can be described thus: compounds shifting NOX5 Amplex Red fluorescence – cell-based, HEK293-NOX5, NOX inhibitor project, primary screen (AID 1161). As to conditions: HEK293-NOX5, ionomycin, 45 min, higher = more signal.
Chain of NADPH oxidase 5 (Homo sapiens) (Q96PH1 whole entry, looked up): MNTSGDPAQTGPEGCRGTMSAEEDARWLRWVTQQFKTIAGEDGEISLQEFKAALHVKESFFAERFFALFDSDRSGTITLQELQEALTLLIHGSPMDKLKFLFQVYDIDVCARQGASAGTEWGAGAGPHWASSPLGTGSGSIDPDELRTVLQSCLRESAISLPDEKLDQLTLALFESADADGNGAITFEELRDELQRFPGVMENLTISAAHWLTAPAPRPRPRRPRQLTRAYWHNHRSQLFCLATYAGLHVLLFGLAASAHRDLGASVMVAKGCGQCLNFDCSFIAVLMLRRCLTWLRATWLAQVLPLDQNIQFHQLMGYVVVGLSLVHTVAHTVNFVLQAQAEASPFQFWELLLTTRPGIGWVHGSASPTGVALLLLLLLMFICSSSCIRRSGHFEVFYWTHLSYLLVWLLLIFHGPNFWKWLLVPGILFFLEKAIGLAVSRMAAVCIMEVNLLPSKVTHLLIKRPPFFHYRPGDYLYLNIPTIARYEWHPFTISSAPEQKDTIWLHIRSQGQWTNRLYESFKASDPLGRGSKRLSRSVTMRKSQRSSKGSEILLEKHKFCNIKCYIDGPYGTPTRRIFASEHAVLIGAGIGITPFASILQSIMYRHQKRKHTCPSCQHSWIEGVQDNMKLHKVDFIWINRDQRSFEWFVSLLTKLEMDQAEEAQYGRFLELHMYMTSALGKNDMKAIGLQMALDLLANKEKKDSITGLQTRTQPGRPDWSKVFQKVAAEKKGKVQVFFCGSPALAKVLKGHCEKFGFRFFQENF

Activity calls are given as the source filed them.

As for `CC1CC/C=C\[C@H]2OC34C=CCN(c5ccc(Cl)cc5)C(=O)[C@H]3N(CCO)C(=O)[C@]4(C)C2C(=O)O1` (stereo not given in full), the z-score was -0.209 (inactive) in [1]; 2.73 (inactive) in assay [3]; 0.402 (inactive) in assay [4]; 0.0852 (inactive) in [5]; 0.382 (inactive) in assay [6]; 1.13 in [7]. In addition, the figures for the z-score in [8], in assay [9] and in [10] were 1.66 (inactive), 0.741 (inactive) and 3.16, respectively. Also, in assay [2], the composite z-score is -0.485.

In the case of `O=C1C2C=CC(C(O)c3c(F)cccc3Cl)N(Nc3ccccc3)C2C(=O)N1c1ccccc1` (stereo not given), the z-score was -0.0623 (inactive) in [1]; 18.7 (active) in [3]; 3.73 (inactive) in assay [4]; 0.419 (inactive) in assay [5]; 1.93 (inactive) in assay [6]; -0.458 in [7]. The figures for the z-score in assay [8], in assay [9] and in assay [10] were -1.69 (inactive), -3.01 (inactive) and -2.42, respectively. The molecule also gave a composite z-score in [2] of 0.547.

As to `[N-]=[N+]=NCc1ccccc1[C@@H]1OC(c2ccc(OCCCO)cc2)=N[C@]1(CCS(=O)(=O)c1ccccc1)C(=O)NCCN1CCOCC1`, the z-score in assay [1] is 0.36 (inactive); in assay [3], 24 (active); in assay [4], 6.42 (inactive); in [5], 0.854 (inactive); in assay [6], 0.763 (inactive); in assay [7], -0.291. Moreover, the z-score in [8] is 0.961 (inactive); in assay [9] it was 1.92 (inactive); in [10] it was 2.34. The composite z-score in assay [2] turned out to be 0.461.

In the case of `O=C1NCC(=O)N2[C@@H]1C[C@@H](C(=O)O)[C@H]2c1cccc(OCCO)c1`, the z-score in assay [1] was 0.0481 (inactive); in assay [3] it was 2.24 (inactive); in [4], 1.34 (inactive); in assay [5], -1.22 (inactive); in [6], 0.572 (inactive); in assay [7] it was 0.863. The figures for the z-score in [8], in [9] and in [10] were 0.313 (inactive), 0.281 (inactive) and 1.62, respectively. The composite z-score in assay [2] was 3.14.

With `Cc1ccc(S[C@]2(C(=O)NC3CC3)CC(=O)N(C3Cc4ccccc4C3)[C@@H]2c2ccc(CO)cc2)cc1`, the z-score in assay [1] was 2.26 (inactive); in assay [3], 0.924 (inactive); in assay [4], -0.578 (inactive); in assay [5] it was -0.758 (inactive); in assay [6] it was -0.876 (inactive); in [7] it was 0.827. Further, the figures for the z-score in assay [8], in assay [9] and in assay [10] were -0.655 (inactive), 0.585 (inactive) and 0.205, respectively. Also, the composite z-score in [2] amounted to 0.0962.

Regarding `COc1ccc(C(O)C2C=CC3C(=O)N(C)C(=O)C3N2N2CCCCC2)c2ccccc12` (stereo not given), the z-score in assay [1] was -1.53 (inactive); in [3] it was 1.24 (inactive); in assay [4], 1.05 (inactive); in [5], 1.01 (inactive); in assay [6], 0.778 (inactive); in assay [7], -1.08. Besides, the z-score is 0.273 (inactive) in [8], -1.72 (inactive) in assay [9] and 1.03 in assay [10]. The molecule also returned a composite z-score in [2] of 0.517.

As to `CCCCCCC#C[Si](O[C@H](c1ccccc1)c1cn([C@H](CO)Cc2ccccc2)nn1)(C(C)C)C(C)C`, the z-score was 2.03 (inactive) in assay [1]; 0.704 (inactive) in assay [3]; 0.268 (inactive) in [4]; -0.55 (inactive) in assay [5]; 0.602 (inactive) in [6]; 0.447 in assay [7]. Besides, the z-score in assay [8] is -1.25 (inactive); in assay [9], -0.227 (inactive); in assay [10], -2.2. For the same molecule, in assay [2], the composite z-score is -0.217.

`CC(C)(C)OC(=O)CC[C@]12N=C(c3ccc(OCCCO)cc3)O[C@H]1c1ccccc1N(CCS(=O)(=O)c1ccccc1)C2=O`: the z-score in [1] was -1.59 (inactive); in assay [3] it was 32.2 (active); in assay [4], 28.5 (active); in [5], 4.08 (inactive); in assay [6], 8.71 (active); in assay [7], -0.321. For the same molecule, the z-score in [8] is -0.859 (inactive); in assay [9], 1.12 (inactive); in assay [10], -1.06. The same molecule displayed a composite z-score in [2] of 0.447.

As to `O=C1O[C@H](c2ccccc2)[C@H](c2ccccc2)N2[C@H]1[C@@H](C(=O)Nc1nc3ccccc3s1)[C@]1(C(=O)Nc3ccc(C#CCCO)cc31)[C@H]2c1ccc(OCCO)cc1`, the z-score in [1] is -0.448 (inactive); in assay [3], 3.09 (inactive); in [4], 2.02 (inactive); in assay [5] it was 0.97 (inactive); in assay [6] it was 2 (inactive); in assay [7], -0.472. In addition, the z-score was 1.18 (inactive) in assay [8], 0.111 (inactive) in [9] and 0.278 in assay [10]. This molecule also came in with a composite z-score in [2] of 1.34.

Turning to `C=CC[C@@]1(C(=O)NCc2ccccc2)N=C(c2ccc(OCCCO)cc2)O[C@@H]1c1ccccc1N=[N+]=[N-]`, the z-score in assay [1] is -0.304 (inactive); in assay [3] it was 33.3 (active); in assay [4] it was 31.1 (active); in assay [5], 3.73 (inactive); in assay [6] it was 8.16 (active); in assay [7], -0.126. Further, the z-score in [8] is -1.88 (inactive); in [9] it was 1.29 (inactive); in [10], -0.965. This molecule also returned a composite z-score in assay [2] of 0.869.

For the molecule `C=C(COC)/C(=C/C[C@H](OC(=O)c1ccncc1)c1ccc(OCCO)cc1)c1cnc2ccccc2c1`, the z-score is -0.469 (inactive) in assay [1]; 20 (active) in assay [3]; 3.18 (inactive) in assay [4]; 1.47 (inactive) in assay [5]; 0.848 (inactive) in [6]; 0.123 in assay [7]. Further, the z-score in [8] is -0.294 (inactive); in assay [9], -0.192 (inactive); in assay [10], -0.608. The molecule further gave a composite z-score in assay [2] of 0.062.

Turning to `COc1ccc([Si](C)(C)[C@H]2[C@H](CCn3cc([C@H](O)c4ccccc4)nn3)O[C@@]3(C(=O)N(Cc4cccc(N5CCOC5=O)c4)c4ccccc43)[C@@H]2C)cc1`, the z-score was -0.454 (inactive) in assay [1]; 26.1 (active) in [3]; 9.3 (active) in assay [4]; -0.295 (inactive) in assay [5]; 1.4 (inactive) in [6]; 0.17 in [7]. For the same molecule, the z-score in assay [8] is 0.0189 (inactive); in [9], 2.51 (inactive); in [10], 2.28. This molecule also came in with a composite z-score in [2] of -0.249.

In the case of `COc1ccc(C(=O)Nc2ccc(CN3C(=O)[C@@]4(O[C@@H](CCn5cc([C@H](O)c6ccccc6)nn5)[C@H]([Si](C)(C)c5ccc(OC)cc5)[C@H]4C)c4ccccc43)cc2)cc1`, the z-score in [1] was -0.203 (inactive); in assay [3], 19.8 (active); in assay [4] it was 5.6 (inactive); in assay [5], 2.08 (inactive); in [6] it was 1.43 (inactive); in assay [7], 0.134. For the same molecule, the z-score is 0.295 (inactive) in assay [8], 0.709 (inactive) in [9] and 2.2 in assay [10]. The molecule further yielded a composite z-score in assay [2] of 0.191.
